This passage reports Euclidean distance results from the supplement of paper PMC10127200.

Counter-ions that a name gives are not always drawn.

What all share (assay): Euclidean distance of Cell Painting phenotypic profile (signed KS, 77 features) to DMSO centroid (dimensionless distance); 5 or 10 uM (library dependent); higher = stronger phenotypic change vs DMSO (phenoactivity)
Common to all, as to conditions: 48 h

One experiment relates to 786-O. In outline: (§1)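 Phenoactivity is defined as the Euclidean distance from a compound profile to the median vehicle profile. Each profile comprised 77 Harmony features, scored as signed Kolmogorov-Smirnov statistics versus same-plate vehicle wells, then plate-position corrected, correlation-weighted and replicate-averaged at the top dose. Five cancer lines and one healthy fibroblast line were exposed to library compounds for 48 h at 10 or 5 uM (0.1% DMSO final).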

For another experiment, the system named is A549. In outline: as §1
A further experiment relates to FB. In a few lines:
as §1

A further experiment concerns HEPG2. In outline: as §1
The subject of another experiment is OVCAR4. In a few lines:
as §1

Take `CC12CCC(CC1)C(C)(C)O2` [Eucalyptol]: the Euclidean distance with 786-O was 0.884; in the experiment on A549, 0.614; with FB, 0.855; in the experiment with HEPG2, 0.869; in the experiment with OVCAR4, 0.746.
Regarding `CCCNC(C)C(=O)Nc1c(C)csc1C(=O)OC` (stereo not given) [Articaine HCl], the Euclidean distance in the experiment with 786-O turned out to be 1.24; in the experiment on A549 it was 0.941; in the experiment with FB, 0.813; in the experiment with HEPG2, 0.87; in the experiment with OVCAR4 it was 1.06.
Consider `CC1=C(/C=C/C(C)=C/C=C/C(C)=C/C(=O)O)C(C)(C)CCC1` [Tretinoin], for which the Euclidean distance in the experiment with 786-O worked out at 1.24; in the experiment on A549, 1.29; with FB, 2.68; with HEPG2, 1.21; in the experiment with OVCAR4 it was 1.18.
Take `COc1ccc(-n2nc(C(N)=O)c3c2C(=O)N(c2ccc(N4CCCCC4=O)cc2)CC3)cc1` [Apixaban]: the Euclidean distance in the experiment with 786-O came to 2.4; in the experiment with A549 it was 2.33; in the experiment on FB it was 3.79; with HEPG2, 1.17; with OVCAR4 it was 2.13.
For `COC(=O)C[C@](O)(CCCC(C)(C)O)C(=O)O[C@@H]1C(OC)=C[C@]23CCCN2CCc2cc4c(cc2[C@H]13)OCO4` [Homoharringtonine] the same measures were 3.57, 3.34, 4.13, 3.18 and 3.7.
The corresponding values for `COc1ccc2[nH]c([S@@+]([O-])Cc3ncc(C)c(OC)c3C)nc2c1` [Esomeprazole sodium] are 0.925, 0.792, 0.681, 1.32 and 0.926.
As to `Cc1ccc(Sc2ccccc2N2CCNCC2)c(C)c1` [Vortioxetine], the Euclidean distance in the experiment with 786-O was found to be 2.68; in the experiment with A549, 2.71; with FB it was 2.68; in the experiment with HEPG2, 5.06; in the experiment on OVCAR4, 2.43.
On to `CN1CCc2nc(C(=O)N[C@@H]3C[C@@H](C(=O)N(C)C)CC[C@@H]3NC(=O)C(=O)Nc3ccc(Cl)cn3)sc2C1` [Edoxaban], for which the Euclidean distance in the experiment on 786-O stood at 1.02; with A549 it was 0.603; in the experiment on FB, 0.835; in the experiment on HEPG2 it was 0.275; in the experiment on OVCAR4 it was 0.602.
For `O=C1N=C(O)NC1(c1ccccc1)c1ccccc1` [Phenytoin Sodium] the same measures were 0.861, 0.644, 0.99, 0.976 and 0.588.
On to `COc1ccc(CC(C)NCC(O)c2ccc(O)c(NC=O)c2)cc1` (stereo not given) [Formoterol Hemifumarate], for which the Euclidean distance in the experiment with 786-O came to 1.29; in the experiment on A549, 0.672; in the experiment with FB it was 0.886; with HEPG2, 1.15; in the experiment on OVCAR4 it was 1.94.
On to `COc1c(O)cc2c(c1O)[C@@H]1O[C@H](CO)[C@@H](O)[C@H](O)[C@H]1OC2=O` [Bergenin], for which the Euclidean distance in the experiment on 786-O stood at 1.22; in the experiment on A549, 0.742; in the experiment on FB it was 0.906; with HEPG2 it was 0.765; in the experiment with OVCAR4 it was 2.16.
The corresponding values for `COc1cc(N)cn[n+]1-c1ccccc1` [Amezinium (methylsulfate)] are 1.39, 0.864, 0.801, 0.523 and 1.16.
As to `CN1CC[C@H](c2c(O)cc(O)c3c(=O)cc(-c4ccccc4Cl)oc23)[C@H](O)C1` [Flavopiridol (Alvocidib)], the Euclidean distance is 3.09 in the experiment with 786-O; 3.07 in the experiment on A549; 3.22 with FB; 2.66 in the experiment on HEPG2; 3.72 in the experiment on OVCAR4.
The corresponding values for `C[C@@H]1C[C@H]2[C@@H]3CCC4=CC(=O)C=C[C@]4(C)[C@@]3(F)[C@@H](O)C[C@]2(C)[C@H]1C(=O)CO` [Desoximetasone] are 1.28, 2.05, 1.89, 0.967 and 2.03.
For `CC(C)[C@H]1C(=O)N[C@@H](CCCN=C(N)N)C(=O)NCC(=O)N[C@@H](CC(=O)O)C(=O)N[C@H](Cc2ccccc2)C(=O)N1C`, the Euclidean distance was found to be 4.91 in the experiment with 786-O; 2.03 in the experiment on A549; 1.25 in the experiment with FB; 4.74 in the experiment on HEPG2; 2.44 with OVCAR4.
As to `O=c1n(CCCN2CCN(c3cccc(Cl)c3)CC2)nc2ccccn12` [Trazodone], the Euclidean distance in the experiment with 786-O was found to be 0.477; with A549, 1.03; in the experiment with FB, 0.908; with HEPG2 it was 0.599; in the experiment on OVCAR4 it was 1.37.
For `CC1(C)[C@@H](O[C@H]2O[C@H](C(=O)O)[C@@H](O)[C@H](O)[C@H]2O[C@@H]2O[C@H](C(=O)O)[C@@H](O)[C@H](O)[C@H]2O)CC[C@]2(C)[C@H]3C(=O)C=C4[C@@H]5C[C@@](C)(C(=O)O)CC[C@]5(C)CC[C@@]4(C)[C@]3(C)CC[C@@H]12` [Glycyrrhizin (Glycyrrhizic Acid)] the same measures were 1.52, 0.67, 1.38, 0.607 and 1.47.
For `NCCCC(N)(C(=O)O)C(F)F` (stereo not given) [Eflornithine hydrochloride hydrate] the same measures were 1.45, 1.26, 1.21, 0.792 and 1.43.
For `CN1c2ccccc2C(=O)N2CCc3c([nH]c4ccccc34)C21` (stereo in doubt) [Evodiamine] the same measures were 2.67, 2.85, 1.59, 2.03 and 1.81.
For the molecule `CCC(NC(C)C)C(O)c1ccc(O)c(O)c1` (stereo not given) [Isoetharine Mesylate], the Euclidean distance in the experiment with 786-O is 0.478; in the experiment on A549 it was 0.789; in the experiment with FB, 1.18; in the experiment on HEPG2 it was 0.832; in the experiment on OVCAR4, 1.01.
